Measurements from PubChem BioAssay (EPA / NIEHS).
Calls of active or inactive are those of the source. The calls were made as follows: active = hit-call score of the fitted dose curve at least 0.9, where 1 is the maximum; inactive = score below 0.9.

Key:
Settings in all cases: mRNA level, 48 h; actives raise or lower the signal
BCL2L11 (gene 10018) = assay: LTEA_HepaRG_BCL2L11: Life Technologies and Expression Analysis (LTEA) Assay for Bcl-2 (BCL2L11) gene using HepaRG (AID 2283473)
Procedure, shortened: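 Read-out is BCL2L11 transcript level by qRT-PCR, normalized to three housekeeping genes and fitted bidirectionally against 0.5% DMSO vehicle. HepaRG cells received chemicals for 48 h in serum-free induction medium, 100 uM down in half-log dilutions.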

[1] = read-out: Apolipoprotein A-V (APOA5) gene, APOA5 (gene 116519); assay: LTEA_HepaRG_APOA5: Life Technologies and Expression Analysis (LTEA) Assay for Apolipoprotein A-V (APOA5) gene using HepaRG (AID 2283474)
Procedure, shortened: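 Readout is APOA5 transcript level by qRT-PCR on Fluidigm dynamic arrays, normalized to three housekeeping genes. HepaRG cultures received chemicals for 48 h at up to 100 uM (half-log steps, 0.5% DMSO), with gain or loss scored relative to DMSO.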

[2] = read-out: Apoptosis regulator Bcl-2 (Homo sapiens) (UniProt P10415); assay: LTEA_HepaRG_BCL2: Life Technologies and Expression Analysis (LTEA) Assay for Bcl-2 gene using HepaRG (AID 2283475)
Procedure, shortened: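 Differentiated human HepaRG cells in serum-free induction medium exposed 48 h, in duplicate, to 8-point half-log series from 100 uM in 0.5% DMSO. BCL2 mRNA by qRT-PCR (TaqMan/Fluidigm), normalized to ACTB, GAPDH, POLR2A; bidirectional fit against DMSO.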

[3] = read-out: Bcl-2 (BID) gene, BID (gene 637); assay: LTEA_HepaRG_BID: Life Technologies and Expression Analysis (LTEA) Assay for Bcl-2 (BID) gene using HepaRG (AID 2283476)
Procedure, shortened: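 Gene expression by qRT-PCR in HepaRG cells after 48 h exposure, duplicate wells, eight half-log concentrations topping at 100 uM in 0.5% DMSO. Normalized to ACTB, GAPDH, POLR2A; bidirectional fitting relative to DMSO.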

Caspase-3 (Homo sapiens) = Caspase-3 (Homo sapiens) (UniProt P42574); assay: LTEA_HepaRG_CASP3: Life Technologies and Expression Analysis (LTEA) Assay for cysteine-aspartic acid protease (CASP3) using HepaRG (AID 2283477)
Procedure, shortened: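 Read-out is CASP3 mRNA level by TaqMan qRT-PCR in human HepaRG cells after 48 h chemical exposure. Eight half-log concentrations topping at 100 uM were tested in 0.5% DMSO; gain or loss was fitted relative to DMSO.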

[4] = read-out: Cytochrome P450 (CYP24A1), CYP24A1 (gene 1591); assay: LTEA_HepaRG_CYP24A1: Life Technologies and Expression Analysis (LTEA) Assay for Cytochrome P450 (CYP24A1) using HepaRG (AID 2283478)
Procedure, shortened: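 HepaRG, 48 h chemical exposure, 8-pt half-log CRC from 100 uM, 0.5% DMSO vehicle, duplicates. Endpoint: CYP24A1 mRNA by Fluidigm TaqMan qRT-PCR, normalized ACTB/GAPDH/POLR2A; gain/loss fit vs DMSO.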

[5] = read-out: Cytochrome P450 (CYP1A2), CYP1A2 (gene 1544); assay: LTEA_HepaRG_CYP1A2: Life Technologies and Expression Analysis (LTEA) Assay for Cytochrome P450 (CYP1A2) using HepaRG (AID 2283479)
Procedure, shortened: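 CYP1A2 transcript induction or loss, quantified by Fluidigm qRT-PCR against three housekeeping genes, was fitted bidirectionally against 0.5% DMSO controls. Human HepaRG cells received eight half-log concentrations from 100 uM over 48 h.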

[6] = read-out: cysteine-aspartic acid protease (CASP8), CASP8 (gene 841); assay: LTEA_HepaRG_CASP8: Life Technologies and Expression Analysis (LTEA) Assay for cysteine-aspartic acid protease (CASP8) using HepaRG (AID 2283480)
Procedure, shortened: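 HepaRG, 48 h exposure, duplicate wells; 8 conc, half-log from 100 uM, 0.5% DMSO. Serum-free induction medium. CASP8 mRNA by TaqMan qRT-PCR, norm. ACTB/GAPDH/POLR2A; gain/loss fitted vs DMSO.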

[7] = read-out: Cytochrome P450 (CYP2B6), CYP2B6 (gene 1555); assay: LTEA_HepaRG_CYP2B6: Life Technologies and Expression Analysis (LTEA) Assay for Cytochrome P450 (CYP2B6) using HepaRG (AID 2283481)
Procedure, shortened: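 HepaRG cells plated 48 h, switched to serum-free induction medium, then dosed 48 h (8 points, half-log from 100 uM, 0.5% DMSO). RNA isolated; CYP2B6 expression measured by qRT-PCR; gain or loss fitted relative to DMSO.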

[8] = read-out: Cytochrome P450 2C19 (Homo sapiens) (UniProt P33261); assay: LTEA_HepaRG_CYP2C19: Life Technologies and Expression Analysis (LTEA) Assay for CYP2C19 using HepaRG (AID 2283482)
Procedure, shortened: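 Transcript levels of CYP2C19 were quantified by qRT-PCR after HepaRG cells were treated for 48 hours with test chemicals up to 100 uM (eight half-log concentrations, 0.5% DMSO vehicle). Gain or loss of signal was fitted relative to DMSO.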

CYP2C8 (gene 1558) = assay: LTEA_HepaRG_CYP2C8: Life Technologies and Expression Analysis (LTEA) Assay for CYP2C8 using HepaRG (AID 2283483)
Procedure, shortened: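 CYP2C8 mRNA induction or loss, by qRT-PCR normalized to ACTB/GAPDH/POLR2A, is read in HepaRG cells after 48 h treatment. Concentrations run from 100 uM down in half-log dilutions, with 0.5% DMSO as vehicle and baseline.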

CYP2C9 (gene 1559) = assay: LTEA_HepaRG_CYP2C9: Life Technologies and Expression Analysis (LTEA) Assay for CYP2C9 using HepaRG (AID 2283484)
Procedure, shortened: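 Cells plated 48 h, switched to serum-free induction medium, then treated in duplicate for 48 h at eight concentrations (max 100 uM, 0.5% DMSO). RNA then analysed by qRT-PCR for CYP2C9; curves fitted in both directions relative to DMSO.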

CYP2E1 (gene 1571) = assay: LTEA_HepaRG_CYP2E1: Life Technologies and Expression Analysis (LTEA) Assay for CYP2E1 using HepaRG (AID 2283485)
Procedure, shortened: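 HepaRG cells, plated 48 h, then exposed 48 h in serum-free induction medium to eight half-log concentrations from 100 uM in 0.5% DMSO, duplicate. CYP2E1 mRNA by qRT-PCR, normalized to ACTB/GAPDH/POLR2A; bidirectional fit versus DMSO.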

CYP4A11 (gene 1579) = assay: LTEA_HepaRG_CYP4A11: Life Technologies and Expression Analysis (LTEA) Assay for CYP4A11 using HepaRG (AID 2283486)
Procedure, shortened: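 HepaRG, 48 h chem exposure, 8 conc (100 uM top, half-log), 0.5% DMSO vehicle; qRT-PCR readout, housekeeping-gene normalized; bidirectional curve fit vs DMSO baseline.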

[9] = read-out: Cytochrome P450 3A4 (Homo sapiens) (UniProt P08684); assay: LTEA_HepaRG_CYP3A4: Life Technologies and Expression Analysis (LTEA) Assay for CYP3A4 using HepaRG (AID 2283487)
Procedure, shortened: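 Differentiated HepaRG cells in serum-free induction medium exposed in duplicate for 48 h to 8 half-log concentrations up to 100 uM in 0.5% DMSO. CYP3A4 mRNA measured by qRT-PCR normalized to ACTB, GAPDH and POLR2A; bidirectional fit versus DMSO.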

[10] = read-out: DNA damage-inducible transcript 3 (DDIT3), DDIT3 (gene 1649); assay: LTEA_HepaRG_DDIT3: Life Technologies and Expression Analysis (LTEA) Assay for DNA damage-inducible transcript 3 (DDIT3) using HepaRG (AID 2283488)
Procedure, shortened: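 HepaRG cells, 48 h after plating, exposed 48 h in serum-free induction medium to 8 half-log concentrations up to 100 uM in 0.5% DMSO, in duplicate. DDIT3 mRNA measured by TaqMan qRT-PCR, normalized to ACTB, GAPDH and POLR2A. Fitted bidirectionally against DMSO.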

[11] = read-out: Pro-epidermal growth factor (Homo sapiens) (UniProt P01133); assay: LTEA_HepaRG_EGF: Life Technologies and Expression Analysis (LTEA) Assay for Epidermal growth factor (EGF) using HepaRG (AID 2283489)
Procedure, shortened: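 HepaRG, 48 h dosing, 100 uM top, half-log x8, 0.5% DMSO. Readout: TaqMan qRT-PCR (Fluidigm array), housekeeping-normalized. Gain or loss of signal fit vs DMSO.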

[12] = read-out: Ezrin (EZR), EZR (gene 7430); assay: LTEA_HepaRG_EZR: Life Technologies and Expression Analysis (LTEA) Assay for Ezrin (EZR) using HepaRG (AID 2283491)
Procedure, shortened: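 Differentiated human HepaRG cells, 48 h after plating, were exposed in serum-free induction medium for 48 hours to eight half-log concentrations up to 100 uM in 0.5% DMSO. EZR mRNA was measured by TaqMan qRT-PCR, normalized to ACTB, GAPDH and POLR2A, and fitted bidirectionally against DMSO.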

[13] = read-out: Cytochrome P450 3A7 (Homo sapiens) (UniProt P24462); assay: LTEA_HepaRG_CYP3A7: Life Technologies and Expression Analysis (LTEA) Assay for CYP3A7 using HepaRG (AID 2283492)
Procedure, shortened: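 Human HepaRG liver cells, 48 h post-plating, switched to serum-free induction medium and exposed in duplicate for 48 h. Dosing: 100 uM top, half-log dilutions, 8 points, 0.5% DMSO vehicle. Read-out: CYP3A7 mRNA, gain or loss fitted against DMSO baseline.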

[14] = read-out: Early growth response protein 1 (EGR1) transcription factor, EGR1 (gene 1958); assay: LTEA_HepaRG_EGR1: Life Technologies and Expression Analysis (LTEA) Assay for Early growth response protein 1 (EGR1) transcription factor using HepaRG (AID 2283490)
Procedure, shortened: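 Read-out is EGR1 mRNA level by qRT-PCR, normalized to three housekeeping genes and analysed for gain or loss of signal against 0.5% DMSO. Source cells: human HepaRG, treated 48 h at up to 100 uM in half-log dilutions.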

Measured: AC50

Chain of Caspase-3 (Homo sapiens) (P42574 whole entry, looked up): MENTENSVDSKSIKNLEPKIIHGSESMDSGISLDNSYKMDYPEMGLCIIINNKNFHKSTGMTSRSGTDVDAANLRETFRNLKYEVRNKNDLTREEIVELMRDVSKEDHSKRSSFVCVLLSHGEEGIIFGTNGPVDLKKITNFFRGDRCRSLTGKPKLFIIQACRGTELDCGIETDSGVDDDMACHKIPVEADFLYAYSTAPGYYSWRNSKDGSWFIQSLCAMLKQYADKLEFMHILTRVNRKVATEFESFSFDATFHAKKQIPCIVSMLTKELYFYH
Chain of Cytochrome P450 3A7 (Homo sapiens) (P24462 whole entry, looked up): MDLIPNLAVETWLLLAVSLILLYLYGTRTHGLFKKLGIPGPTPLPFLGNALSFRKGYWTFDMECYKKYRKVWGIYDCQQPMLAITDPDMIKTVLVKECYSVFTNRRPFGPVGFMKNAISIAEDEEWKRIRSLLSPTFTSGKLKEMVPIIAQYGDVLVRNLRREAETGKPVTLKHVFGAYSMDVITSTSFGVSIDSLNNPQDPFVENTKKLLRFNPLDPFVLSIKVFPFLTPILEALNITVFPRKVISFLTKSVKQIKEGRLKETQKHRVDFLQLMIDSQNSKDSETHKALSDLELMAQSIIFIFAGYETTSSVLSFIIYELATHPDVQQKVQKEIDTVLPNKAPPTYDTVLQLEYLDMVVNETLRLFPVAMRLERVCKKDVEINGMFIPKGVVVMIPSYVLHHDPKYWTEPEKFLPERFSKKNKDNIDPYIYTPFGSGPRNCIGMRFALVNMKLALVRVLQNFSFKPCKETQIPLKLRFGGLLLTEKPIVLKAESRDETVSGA
Chain of Cytochrome P450 3A4 (Homo sapiens) (P08684 whole entry, looked up): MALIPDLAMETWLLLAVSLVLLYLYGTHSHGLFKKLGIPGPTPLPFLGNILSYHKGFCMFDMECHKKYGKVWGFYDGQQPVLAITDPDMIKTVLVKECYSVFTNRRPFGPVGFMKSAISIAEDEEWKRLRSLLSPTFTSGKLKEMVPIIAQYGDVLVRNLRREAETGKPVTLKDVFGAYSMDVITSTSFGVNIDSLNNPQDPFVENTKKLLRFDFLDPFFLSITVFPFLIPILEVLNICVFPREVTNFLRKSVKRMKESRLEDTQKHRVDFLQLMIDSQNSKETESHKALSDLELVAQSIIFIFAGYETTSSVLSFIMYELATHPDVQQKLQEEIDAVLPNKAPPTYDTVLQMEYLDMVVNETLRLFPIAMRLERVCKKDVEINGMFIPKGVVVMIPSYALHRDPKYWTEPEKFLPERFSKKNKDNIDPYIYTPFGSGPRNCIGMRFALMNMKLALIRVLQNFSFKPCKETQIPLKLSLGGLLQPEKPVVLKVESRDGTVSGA
Chain of Apoptosis regulator Bcl-2 (Homo sapiens) (P10415 whole entry, looked up): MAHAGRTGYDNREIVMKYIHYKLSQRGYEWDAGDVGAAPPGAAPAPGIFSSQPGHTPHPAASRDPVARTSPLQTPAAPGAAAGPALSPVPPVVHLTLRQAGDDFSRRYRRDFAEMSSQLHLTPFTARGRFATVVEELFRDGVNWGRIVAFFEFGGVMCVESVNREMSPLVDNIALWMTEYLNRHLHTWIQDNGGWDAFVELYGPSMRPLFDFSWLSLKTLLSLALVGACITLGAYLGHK
Chain of Cytochrome P450 2C19 (Homo sapiens) (P33261 whole entry, looked up): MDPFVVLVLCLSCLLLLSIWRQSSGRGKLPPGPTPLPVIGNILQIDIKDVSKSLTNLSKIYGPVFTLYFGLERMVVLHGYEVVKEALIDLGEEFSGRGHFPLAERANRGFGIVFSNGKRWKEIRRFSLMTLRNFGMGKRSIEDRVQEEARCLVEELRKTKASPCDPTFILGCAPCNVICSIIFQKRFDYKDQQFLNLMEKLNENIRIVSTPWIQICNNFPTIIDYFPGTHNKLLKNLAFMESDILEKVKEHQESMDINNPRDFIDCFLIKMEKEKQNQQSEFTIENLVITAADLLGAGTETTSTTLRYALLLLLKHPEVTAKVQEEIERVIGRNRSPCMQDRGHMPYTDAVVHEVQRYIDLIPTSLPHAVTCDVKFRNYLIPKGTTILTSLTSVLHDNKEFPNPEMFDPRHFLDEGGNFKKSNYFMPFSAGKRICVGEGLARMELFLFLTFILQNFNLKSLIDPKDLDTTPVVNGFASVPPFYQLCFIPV

CCOC(N)=O
not listed: [14]
inactive: all other assays above

OCCOCCOCCO
not listed: [5]
inactive: all other assays above

CC1(C)C(=O)N(Cl)C(=O)N1Cl
active: [5] 50 µM
not listed: [14]
inactive: all other assays above

CCCCN1C(=O)[C@@H]([C@H](O)C2CCCCC2)NC(=O)C12CCN(Cc1ccc(Oc3ccc(C(=O)O)cc3)cc1)CC2
active: BCL2L11 (gene 10018) 4.66 µM | [1] 3.04 µM | [2] 12.7 µM | Caspase-3 (Homo sapiens) 2.23 µM | [4] 9.92 µM | [6] 3.02 µM | [7] 1.94 µM | [8] 2.02 µM | CYP2C8 (gene 1558) 3.24 µM | CYP2C9 (gene 1559) 1.7 µM | CYP2E1 (gene 1571) 3.86 µM | CYP4A11 (gene 1579) 2.41 µM | [9] 1.82 µM | [10] 3.66 µM | [11] 9.39 µM | [13] 2.38 µM
inactive: [3] | [12]

CC[C@H](C)C(=O)O[C@H]1C[C@H](O)C=C2C=C[C@H](C)[C@H](CC[C@@H](O)C[C@@H](O)CC(=O)O)[C@H]21
active: [5] 3.09 µM | CYP2E1 (gene 1571) 50 µM
not listed: [8] | [14]
inactive: all other assays above

CCN(CC)C(=S)SSC(=S)N(CC)CC
active: [5] 75.2 µM | [7] 16.8 µM
not listed: [14]
inactive: all other assays above
